Consider 39 compounds from PubChem BioAssay AID504340 (NMMLSC, 2011).

Several values for one entry are separate records, joined by “and”; a condition that tells them apart may be missing. Equal values may be shown once. Values without a mark were called inactive. Activity calls are given as the source filed them.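 The calls were made as follows: active = GFP response above 150% of the DMSO control; inconclusive = Under 70 cell events counted for a yeast strain; inactive = the rest.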

This assay in a line: yeast TOR pathway CIT2-GFP reporter retest – flow cytometry, third cherry pick, single plex, confirmation (AID 504340).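 Also: median GFP fluorescence over all cells with no mother versus daughter split; sample signal as a ratio to the plate DMSO mean so 100% equals DMSO.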 The note with it: S. cerevisiae CIT2-GFP strain, 3 h, at 10 µM, active compounds read high.
With `O=C(O)CCS(=O)(=O)c1nc(-c2cccs2)cc(C(F)(F)F)n1`, the GFP response vs DMSO was 106%.

Consider `C[n+]1cccc2cccc([O-])c21`, for which the GFP response vs DMSO is 103%.

Take `C[n+]1cccc2c(Br)ccc([O-])c21`: the GFP response vs DMSO is 97.7%. In the case of `COCC(C)NC(=O)CCS(=O)(=O)c1nc(-c2ccc(OC)cc2)cc(C(F)(F)F)n1` (centres undefined), the GFP response vs DMSO was 103% and 92.8%.

On to `C=CCNc1ncnc2ccccc12`, for which the GFP response vs DMSO was 103%. With `Cc1ccc(Nc2nc(N)[nH]c(=O)c2N=O)cc1`, the GFP response vs DMSO was 106%. Consider `C/C(=C\C(=O)c1ccc(C)cc1)Nc1cccc(O)c1`, for which the GFP response vs DMSO was 103%. Turning to `COc1ccccc1Nc1nc(NCCC(C)C)nc(N)c1[N+](=O)[O-]`, the GFP response vs DMSO is 114%. As to `COc1cccc2c(=O)c(C(=O)O)c[nH]c12`, the GFP response vs DMSO is 99.3%. With `Cc1ccc(NC(=O)O/N=C2\CCCCC2c2ccc([N+](=O)[O-])cc2[N+](=O)[O-])cc1` (centres undefined) the figure was 106%; with `O=C(O)c1ccccc1-c1ccccc1C(=O)Nc1ccc(-c2nc3cc(Cl)ccc3o2)cc1`, 99.3%. On to `Cc1cccc(N/C=C/C(=O)c2ccc(Cl)cc2)c1`, for which the GFP response vs DMSO is 97.7%. With `O=C(Nc1ccccc1)O/N=C1\CCCCC1c1ccc([N+](=O)[O-])cc1[N+](=O)[O-]` (centres undefined) the figure was 101%; with `COc1ccc(OC)c2c(=O)cc(C(=O)O)[nH]c12`, 111%; with `Oc1c(I)cc(Cl)c2cccnc12`, 182% (active). For `Nc1c(O)ccc2c1C(=O)c1ccccc1C2=O` the value was 99.3%. In the case of `Cc1ccc(-c2cc(C(F)F)nc(S(C)(=O)=O)n2)cc1`, the GFP response vs DMSO is 91.2%.

Regarding `C/C(=C\C(=O)c1ccc(Cl)cc1)Nc1ccc(Br)cc1`, the GFP response vs DMSO was 104%. On to `CC(=O)Nn1cnc2c(c1=O)C1(CCCCC1)Cc1ccccc1-2`, for which the GFP response vs DMSO was 112%. With `COc1ccc(N/C=C/C(=O)c2ccc(Cl)cc2)cc1` the figure was 107%. Consider `CC(=O)Nn1cnc2c(c1=O)C1(CCCC1)Cc1ccccc1-2`, for which the GFP response vs DMSO is 89.6%. With `CCC(C)Nc1nc(N)c([N+](=O)[O-])c(Nc2cc(OC)ccc2OC)n1` (centres undefined) the figure was 101%; with `Cn1c(NCCO)nc2c(c1=O)C1(CCCCC1)Cc1ccccc1-2`, 116%; with `Brc1ccc2ncnc(NCc3ccccc3)c2c1`, 112%. Consider `CSc1nc(Nc2ccc(Cl)cc2)c(C#N)c(=O)[nH]1`, for which the GFP response vs DMSO was 104%. Regarding `CNc1nc(N)c([N+](=O)[O-])c(Nc2ccccc2OC)n1`, the GFP response vs DMSO is 168% (active). Take `C/C(=N\NC(=O)c1cccc2ccccc12)c1cccnc1`: the GFP response vs DMSO is 91.2%.

Regarding `Cc1ccc(C(=O)/C=C/Nc2cccc(O)c2)cc1`, the GFP response vs DMSO is 109%. With `O=C(Nc1ccccc1)O/N=C1/CCCc2occc21` the figure was 103%. Regarding `COCCCNc1nc(N)c([N+](=O)[O-])c(Nc2ccccc2OC)n1`, the GFP response vs DMSO was 107%.

For the compound `Cc1nc2c(O)cccc2cc1CO`, the GFP response vs DMSO was 101%. Regarding `O=c1cc(C(F)(F)F)[nH]c2c(OC(F)(F)F)cccc12`, the GFP response vs DMSO is 107%. With `O=C(Nc1cccc2ccccc12)ON=C1CCCCC1` the figure was 106%. Consider `COc1cc(=O)n(C)c2c(O)cccc12`, for which the GFP response vs DMSO is 92.8%. For `COC1=C/C(=C/c2c(N)n3cc(C)sc3nc2=O)C=CC1=O` the value was 124%; for `Cc1cc(C)c2ccc(N)nc2c1O`, 99.3%.

On to `CC1=CN2C(=N)/C(=C/c3ccc([N+](=O)[O-])o3)C(=O)N=C2S1`, for which the GFP response vs DMSO is 1030% (active).

In the case of `CC(=O)C(Cl)C(=O)Nc1ccccc1` (centres undefined), the GFP response vs DMSO is 121%. For `CC(=O)NC(C)c1cc(Cl)c2cccnc2c1O` (centres undefined) the value was 97.7%.
